Laboratory results as given in publication PMC7826789 (International Journal of Molecular Sciences, 2021).

System: RAF1

Kinases covered, RAF1:
O=C1Nc2ccc(C(=O)c3ccco3)cc2C1=Cc1cc(Cl)c(O)c(Cl)c1 [GW406108X]
CN(C)CCOc1ccc(-c2nc(-c3ccc4c(c3)CC/C4=N\O)c(-c3ccncc3)[nH]2)cc1 [SB-590885]
CCCS(=O)(=O)Nc1ccc(F)c(-n2cc(-c3cncc(OC)c3)nn2)c1F [BI00865461]

System: RET

Kinases covered, RET:
COc1cc2ncnc(Nc3cccc(Cl)c3F)c2cc1O[C@H]1CC[C@H]([C@@H]2NCCNC2=O)CC1 [BI00133844]
Cl.O=C(Nc1ccc(Oc2ccc3[nH]c(NC(=O)c4ccccc4)nc3c2)cc1)Nc1cc(C(F)(F)F)ccc1F [GW709042A]
COc1cc2c(cc1OC)C(=C(Nc1ccccc1)c1cccc(CN)c1)C(=O)N2 [BIBF0846CL]

System: RIPK1

Kinases covered, RIPK1:
Cn1cc(-c2ccc3c(c2)CCN3C(=O)Cc2cccc(C(F)(F)F)c2)c2c(N)ncnc21 [GSK2606414]
CN1C(=O)[C@@H](NC(=O)c2cc(Cc3ccccc3)on2)COc2ccccc21 [GSK481]
Cc1cccc(CC(=O)N2CCc3c2ccc(-c2cn(C)c4ncnc(N)c24)c3F)n1 [GSK2656157]

System: RIPK2

Kinases covered, RIPK2:
CN(C)CCOc1ccc(-c2nc(-c3ccc4c(c3)CC/C4=N\O)c(-c3ccncc3)[nH]2)cc1 [SB-590885]
COc1cc(-c2cncc(-c3cnn(C4CCNCC4)c3)c2)cc(OC)c1OC [K05908]
CC(C)(C)S(=O)(=O)c1ccc2nccc(Nc3n[nH]c4ccc(F)cc34)c2c1 [GSK583]

System: RIPK3

Kinases covered, RIPK3:
CC(C)S(=O)(=O)c1ccc2nccc(Nc3ccc4scnc4c3)c2c1 [GSK872]
CNC(=O)c1ccc2c(c1)ncn2-c1ccc(CC(=O)OC(C)(C)C)cc1 [GSK840]
Cc1cc(-c2cnc(N)c3c(-c4ccc5scnc5c4)csc23)n(C)n1 [GSK843]
